Experimental findings from PubChem BioAssay (NCATS) are described below.

Results filed as inconclusive are left out. A call without a number means that no potency is given here. The source made the active and inactive calls. The call rests on the fitted dose curve; in most records, active means well fitted cell-killing curve with a large enough effect; inconclusive means small, poorly fitted or top-dose-only effect, or effect the other way; inactive means no such curve, though single readings can be large or run the other way.
Potency means the concentration at half of the fitted maximal effect.

A short description of this test: Quantitative High-Throughput drug screen in 47 multiple myeloma cell lines against the NCATS MIPE library collection: KMS26_JCRB cell viability assay (AID 1918975). Further: nearly all actives have a fitted effect of over 45% in size. The settings on record: KMS26 myeloma cells viability, CellTiter-Glo ATP, 48 h; series mostly up to 45.8 µM. An excerpt:
PI: Beverly A. Mock Ph.D.
Laboratory of Cancer Biology and Genetics,
Center for Cancer Research, National Cancer Institute,
National Institute of Health, Bethesda, Maryland
Drug resistance and disease progression are common in multiple myeloma (MM) patients, underscoring the need for new therapeutic combinations. […] We hypothesized that effective combinations would reduce MYC expression and enhance p16 activity. […] These preclinical data identify potentially useful drug combinations for evaluation in drug-resistant MM and reveal potential mechanisms of combined drug sensitivity.
Described herein is the primary MIPE qHTS used to cherrypick compounds. Validated compounds were then further tested for potential synergistic activiy.
[1] Peat TJ, Gaikwad SM, Dubois W, Gyabaah-Kessie N, Zhang S, Gorjifard S, Phyo Z, Andres M, Hughitt VK, Simpson RM, Miller MA, Girvin AT, Taylor A, Williams D, D'Antonio N, Zhang Y, Rajagopalan A, Flietner E, Wilson K, Zhang X, Shinn P, Klumpp-Thomas C, McKnight C, Itkin Z, Chen L, Kazandijian D, Zhang J, Michalowski AM, Simmons JK, Keats J, Thomas CJ, Mock BA. Drug combinations identified by high-throughput screening promote cell cycle transition and upregulate Smad pathways in myeloma. Cancer Lett. 2023 Aug 1;568:216284. doi: 10.1016/j.canlet.2023.216284. Epub 2023 Jun 24. PMID: 37356470; PMCID: PMC10408729.
SEQUENCE No. (e.g., 1, 2, 3, etc.); […] (e.g., Cells, Incubation, Reagent, etc.); VALUE and DESCRIPTION.
1; Cells; 5 uL; white, solid bottom 1536-well Greiner assay plate.
2; Compounds; 23 nL; Kalypsis pin tool (Wako USA) equipped with a 1536-well pin head to transfer to the assay plates.
3; Incubation; 48 hours; 37C incubation.
4; Reagent;5uL; CellTiter Glo (Promega).
5; Detector; 425V; Luminescence; Viewlux PerkinElmer.
NOTES (numbers refer to Sequence numbers above)
1. The cell-based screening methods employed in this study were like those previously published. Briefly, the corresponding myeloma cell lines were screened in 1,536-well plates with 500 cells, 5-uL per well for inhibition of cell viability (assessed by measuring ATP levels with CellTiterGlo).
2. NCATS MIPE 4.0 library of approved and investigational drugs were added using the Kalypsis pin tool. Wells treated with DMSO only for 100% viability and media only wells for 0% viability were used as controls.
3. The assay plates were covered and incubated for 48 hours in a 37C, 5% CO2 incubator with controlled humidity.
4. After 48 hours, CellTilter-GloTM luminescent substrate mix (Promega) reagent was added to the assay plate and plates we incubated for 5 min at room temperature.
5. Signal was measured as median relative luminescence units on a ViewLux (PerkinElmer) multiplate reader.
[1] Heske CM, Davis MI, Baumgart JT, Wilson K, Gormally MV, Chen L, Zhang X, Ceribelli M, Duveau DY, Guha R, Ferrer M, Arnaldez FI, Ji J, Tran HL, Zhang Y, Mendoza A, Helman LJ, Thomas CJ. Matrix Screen Identifies Synergistic Combination of PARP Inhibitors and Nicotinamide Phosphoribosyltransferase (NAMPT) Inhibitors in Ewing Sarcoma. Clin Cancer Res. 2017 Dec 1;23(23):7301-7311. doi: 10.1158/1078-0432.CCR-17-1121. Epub 2017 Sep 12. PMID: 28899971; PMCID: PMC6636827.
In general terms: In ATP-based viability assays light output follows the ATP content of the culture.
For `O=C1N(c2ccccc2)c2ccccc2C1(Cc1ccncc1)Cc1ccncc1`, the Potency was 37.2 µM (active). Next, `O=C(C1CCCCC1)N1CC(=O)N2CCc3ccccc3C2C1` (stereo not given): “inactive”; `N[C@@H](Cc1c[nH]c2ccc(O)cc12)C(=O)O`: “inactive”; `Nc1nc2c(ncn2COC(CO)CO)c(=O)[nH]1`: 20.9 µM (active). In the case of `CCC1(C)CC(=O)NC1=O` (stereo not given), the Potency entry is “inactive”. The result for `OCCN1CCN(CCCN2c3ccccc3Sc3ccc(C(F)(F)F)cc32)CC1` reads 20.9 µM (active). The result for `CN1CCN2c3ccccc3Cc3ccccc3C2C1` (stereo not given) reads 26.4 µM (active); that for `O=C(c1ccc(OCCN2CCCCC2)cc1)c1c(-c2ccc(O)cc2)sc2cc(O)ccc12`, 20.9 µM (active). On to `NCCCCCC(=O)O`, for which the Potency entry is “inactive”. The result for `CS(=O)(=O)Nc1ccc([N+](=O)[O-])cc1Oc1ccccc1` reads 18.7 µM (active). Turning to `NC(=O)NO`, the Potency is 1.18 µM (active). The result for `C[C@H]1c2cccc(O)c2C(O)=C2C(=O)[C@]3(O)C(O)=C(C(N)=O)C(=O)[C@@H](N(C)C)[C@@H]3[C@@H](O)[C@@H]21` reads 23.5 µM (active); that for `CC1(C)O[C@H]2CC(=O)OC[C@]23[C@H]2CC[C@@]4(C)[C@H](c5ccoc5)OC(=O)[C@H]5O[C@]54[C@]2(C)C(=O)C[C@@H]13`, “inactive”; that for `CC(C)C(=O)Nc1ccc([N+](=O)[O-])c(C(F)(F)F)c1`, 8.33 µM (active). Next, `CN1CCN(C2=Nc3cc(Cl)ccc3Nc3ccccc32)CC1`: “inactive”.

Turning to `CN(C)CCOC(c1ccccc1)c1ccccc1`, the Potency result was “inactive”.

In the case of `NCCS(=O)(=O)O`, the Potency result is “inactive”.

As for `Cc1cc(C(C)(C)C)cc(C)c1CC1=NCCN1`, the Potency entry is “inactive”.

On to `CC#C[C@]1(O)CC[C@H]2[C@@H]3CCC4=CC(=O)CCC4=C3[C@@H](c3ccc(N(C)C)cc3)C[C@@]21C`, for which the Potency was 4.18 µM (active).

Take `Cc1cn([C@H]2C=C[C@@H](CO)O2)c(=O)[nH]c1=O`: the Potency result was “inactive”. `O=C(Nc1ccc([N+](=O)[O-])cc1Cl)c1cc(Cl)ccc1O`: the Potency was 1.87 µM (active). On to `CN(C)C(=N)N=C(N)N`, for which the Potency result was “inactive”. Regarding `CC[C@@]1(O)C(=O)OCc2c1cc1n(c2=O)Cc2cc3c(CN(C)C)c(O)ccc3nc2-1`, the Potency was 20.9 µM (active). Next, `COc1ccccc1OCC(O)CN1CCN(CC(=O)Nc2c(C)cccc2C)CC1` (stereo not given): “inactive”; `Nc1nnc(-c2cccc(Cl)c2Cl)c(N)n1`: “inactive”. Next, `CC1COc2c(N3CCN(C)CC3)c(F)cc3c(=O)c(C(=O)O)cn1c23` (stereo not given): “inactive”; `CN1CCN(CCCN2c3ccccc3Sc3ccc(Cl)cc32)CC1`: 26.4 µM (active). Turning to `NCCc1cnc[nH]1`, the Potency entry is “inactive”. In the case of `NC(CO)C(=O)NNCc1ccc(O)c(O)c1O` (stereo not given), the Potency was 33.2 µM (active). The result for `CN(C)CCC=C1c2ccccc2C=Cc2ccccc21` reads 6.62 µM (active); that for `Fc1ccc([C@@H]2CCNC[C@H]2COc2ccc3c(c2)OCO3)cc1`, “inactive”; that for `CCC1(c2ccccc2)C(=O)NCNC1=O`, “inactive”. Turning to `CCc1cccc2c3c([nH]c12)C(CC)(CC(=O)O)OCC3` (stereo not given), the Potency entry was “inactive”. With `CS(=O)(=O)CCNCc1ccc(-c2ccc3ncnc(Nc4ccc(OCc5cccc(F)c5)c(Cl)c4)c3c2)o1`, the Potency was 16.6 µM (active). As to `O=c1[nH]cc(F)c(=O)[nH]1`, the Potency result is “inactive”.

For `Cc1ccccc1N1C(=O)c2cc(S(N)(=O)=O)c(Cl)cc2NC1C` (stereo not given), the Potency result was “inactive”. The result for `CN(CCOc1ccc(NS(C)(=O)=O)cc1)CCc1ccc(NS(C)(=O)=O)cc1` reads “inactive”; that for `CC[N+](CC)(CC)CCOc1cccc(OCC[N+](CC)(CC)CC)c1OCC[N+](CC)(CC)CC`, “inactive”; that for `COc1ccccc1OCCNCC(O)COc1cccc2[nH]c3ccccc3c12` (stereo not given), 23.5 µM (active). In the case of `O=C(c1ccc(F)cc1)C1CCN(CCn2c(=O)[nH]c3ccccc3c2=O)CC1`, the Potency entry is “inactive”.
